Measurements reported in PubChem BioAssay (NCI).
About 83,000 compounds went through this panel and 20% of them were active in at least one assay; those are over-represented in the sample as a whole.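 Compound tested at a single concentration for 48 hours in 96-well plates; a percent growth value below 10 was scored as active.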 Activity calls are given as the source filed them.

Legend:
Experiment in all cases: NCI-60 one-dose screen, 48 h (100 = growth as untreated, 0 = no growth, -100 = all killed)
Details in all cases: 10 µM unless noted
HCT-15 colon = tested on: HCT-15 colon
HT29 colon = tested on: HT29 colon
SNB-75 CNS = tested on: SNB-75 CNS
SNB-19 CNS = tested on: SNB-19 CNS
U251 CNS = tested on: U251 CNS
PC-3 prostate = tested on: PC-3 prostate
SK-MEL-5 melanoma = tested on: SK-MEL-5 melanoma
UACC-62 melanoma = tested on: UACC-62 melanoma
LOX IMVI melanoma = tested on: LOX IMVI melanoma
SK-MEL-28 melanoma = tested on: SK-MEL-28 melanoma

Measured: growth

COc1cc(OC)cc(C(=O)Nc2sc3c(c2C(N)=O)CCC(=O)C3)c1
active: PC-3 prostate 8.96%
inactive: HCT-15 colon 10.9% | HT29 colon 39.6% | SNB-75 CNS 47.9% | SNB-19 CNS 25.1% | U251 CNS 10.3% | SK-MEL-5 melanoma 63.1% | UACC-62 melanoma 20.4% | LOX IMVI melanoma 22.1% | SK-MEL-28 melanoma 48%

CCN(CC)CCn1c2ccc(O)cc2c2sc3cc(OC)ccc3c(=O)c21
active: HCT-15 colon 4.47% | HT29 colon -13.8% | LOX IMVI melanoma -86% | SK-MEL-28 melanoma 2.25%
inactive: SNB-75 CNS 40.7% | SNB-19 CNS 25.7% | U251 CNS 16.1% | PC-3 prostate 30.5% | SK-MEL-5 melanoma 76.7% | UACC-62 melanoma 28.5%

COc1cc2nc(Cl)nc(Nc3cccc(C4=Nc5c(N)nc(N)nc5NC(c5ccc(Cl)cc5)C4)c3)c2cc1OC (stereo not given)
inactive: SNB-75 CNS 89.9% | SNB-19 CNS 12.8% | PC-3 prostate 62.8% | SK-MEL-5 melanoma 70.6% | UACC-62 melanoma 92% | SK-MEL-28 melanoma 73.9%
active: HCT-15 colon -7.82% | HT29 colon 3.99% | U251 CNS -52.4% | LOX IMVI melanoma -52.3%

C#CCOc1ccc(/C=N\Nc2nc(-c3ccc(C)cc3)cs2)cc1OC
inactive: HCT-15 colon 86.1% | HT29 colon 88.2% | SNB-75 CNS 114% | SNB-19 CNS 95.2% | U251 CNS 89.3% | PC-3 prostate 69.6% | SK-MEL-5 melanoma 71.6% | UACC-62 melanoma 74.7% | LOX IMVI melanoma 93.7% | SK-MEL-28 melanoma 89.9%

O=C1C(c2ccccc2)=C(N2CCc3ccccc32)OC1(Cl)Cl
inactive: HCT-15 colon 21.1% | HT29 colon 37.4% | SNB-75 CNS 74.3% | SNB-19 CNS 84.9% | U251 CNS 85.8% | PC-3 prostate 69.5% | SK-MEL-5 melanoma 99.8% | UACC-62 melanoma 81.4% | LOX IMVI melanoma 56.7% | SK-MEL-28 melanoma 31.8%

O=C(NNc1nc2cc(F)ccc2n2cccc12)c1ccncn1
inactive: HCT-15 colon 25.8% | HT29 colon 28.3% | SNB-19 CNS 25.1% | U251 CNS 12.9% | PC-3 prostate 35.6% | SK-MEL-28 melanoma 23.5%
active: SNB-75 CNS -2.99% | SK-MEL-5 melanoma -22.1% | UACC-62 melanoma 4.91% | LOX IMVI melanoma 7.82%

CN(C)CCNC(=O)c1ccc(-c2nc3ccc4[nH]ncc4c3c3c2CCC3)cc1
active: SNB-19 CNS 9.44% | PC-3 prostate 3.49% | SK-MEL-5 melanoma 7.44% | LOX IMVI melanoma -61%
inactive: HCT-15 colon 17.2% | HT29 colon 12.6% | SNB-75 CNS 40.3% | U251 CNS 25.3% | UACC-62 melanoma 15.8% | SK-MEL-28 melanoma 21.9%

CCCCCc1ccc(S(=O)(=O)Nc2cccc(-c3csc(NC(=O)CN4CCN(CCO)CC4)n3)c2)cc1
inactive: HCT-15 colon 51.3% | HT29 colon 35.6% | SNB-75 CNS 88% | SNB-19 CNS 82.6% | U251 CNS 55.4% | PC-3 prostate 64.1% | SK-MEL-5 melanoma 51.7% | UACC-62 melanoma 90% | SK-MEL-28 melanoma 79.4%
active: LOX IMVI melanoma -45.9%

O=C(CSc1nnc(-c2ccc(Cl)cc2)n1-c1ccccc1)Nc1ccc(Br)cc1
inactive: HCT-15 colon 67% | HT29 colon 21.3% | SNB-19 CNS 35% | PC-3 prostate 13.5% | SK-MEL-5 melanoma 31.2% | UACC-62 melanoma 20.2% | SK-MEL-28 melanoma 33.4%
active: SNB-75 CNS -33.7% | U251 CNS -51.8% | LOX IMVI melanoma -54.5%

CNC1CCc2c(sc(NC(=O)c3ccc(C(C)(C)C)cc3)c2C(N)=O)C1 (stereo not given)
active: HCT-15 colon 4.54% | HT29 colon -0.193% | U251 CNS 3.54% | LOX IMVI melanoma -88.1%
inactive: SNB-75 CNS 78.8% | SNB-19 CNS 55.6% | PC-3 prostate 40% | SK-MEL-5 melanoma 83.6% | UACC-62 melanoma 60.5% | SK-MEL-28 melanoma 63.2%

NC(N)=Nc1ccc(Oc2cccc(Nc3ccc(Br)c(C(F)(F)F)c3)c2)cc1
active: SNB-19 CNS -15.9% | U251 CNS -78.9% | PC-3 prostate 1.98% | UACC-62 melanoma 7.23% | LOX IMVI melanoma -97.1%
inactive: HCT-15 colon 69.9% | HT29 colon 11.5% | SNB-75 CNS 27.1% | SK-MEL-5 melanoma 22.5% | SK-MEL-28 melanoma 58.3%

Cn1ccnc1C(=O)/C=C/c1ccc(CNC(=O)c2ccc(F)cc2)cc1
active: HCT-15 colon 8.09% | LOX IMVI melanoma -1.32%
inactive: HT29 colon 10.2% | SNB-75 CNS 60.6% | SNB-19 CNS 15.6% | U251 CNS 17.7% | PC-3 prostate 23.5% | SK-MEL-5 melanoma 72.8% | UACC-62 melanoma 43.2% | SK-MEL-28 melanoma 80.5%

N#Cc1cccc(/C(N)=N/C(N)=N/c2nc3ccccc3s2)c1
inactive: HCT-15 colon 31.9% | HT29 colon 11.3% | SNB-75 CNS 22.2% | SNB-19 CNS 27.3% | U251 CNS 27.7% | PC-3 prostate 17.7% | SK-MEL-5 melanoma 41.5% | UACC-62 melanoma 34.5% | LOX IMVI melanoma 46.2% | SK-MEL-28 melanoma 65.4%

CCO/C=N/C1=C(C#N)C(c2ccc(Cl)cc2)c2sc3c(CC)cccc3c2O1 (stereo not given)
inactive: HCT-15 colon 23.3% | HT29 colon 10.7% | SNB-19 CNS 24.1% | U251 CNS 20% | PC-3 prostate 16.5% | SK-MEL-5 melanoma 20.5% | UACC-62 melanoma 15.8% | LOX IMVI melanoma 29.9% | SK-MEL-28 melanoma 61.2%
active: SNB-75 CNS -5.34%

COc1ccc2c(c1)Oc1nc(N)c(C#N)c(N)c1C2Sc1ccc(C)cc1 (stereo not given)
inactive: SNB-75 CNS 88.7%
active: HCT-15 colon -82.5% | HT29 colon -26.8% | SNB-19 CNS 7.65% | U251 CNS 0.124% | PC-3 prostate -43.8% | SK-MEL-5 melanoma -25.1% | UACC-62 melanoma 9.86% | LOX IMVI melanoma -98.4% | SK-MEL-28 melanoma -25.9%

Cc1ccc(-c2nnc(SCc3ccc(O)c4ncccc34)o2)cc1
active: SNB-75 CNS 0.0889% | U251 CNS 7.11% | SK-MEL-5 melanoma 2.42% | UACC-62 melanoma 2.61% | LOX IMVI melanoma 4.71%
inactive: HCT-15 colon 10.8% | HT29 colon 79% | SNB-19 CNS 11.1% | PC-3 prostate 12.2% | SK-MEL-28 melanoma 22.8%

c1cc(-c2nc3ccc4[nH]ncc4c3c3c2CCCC3)[nH]n1
inactive: HCT-15 colon 34.8% | HT29 colon 63.7% | SNB-75 CNS 60.3% | SNB-19 CNS 64.6% | U251 CNS 65.7% | PC-3 prostate 57.1% | SK-MEL-5 melanoma 76.9% | UACC-62 melanoma 50.7% | LOX IMVI melanoma 58.4% | SK-MEL-28 melanoma 94.1%

CNC(=O)c1cc(Oc2ccc3nc(NC(=O)c4ccc(N5CCOCC5)c(C(F)(F)F)c4)sc3c2)ccn1
inactive: HCT-15 colon 51.5% | HT29 colon 48.5% | SNB-75 CNS 96.2% | SNB-19 CNS 86.6% | U251 CNS 65.6% | PC-3 prostate 59% | SK-MEL-5 melanoma 28.8% | UACC-62 melanoma 47.7% | LOX IMVI melanoma 76.3% | SK-MEL-28 melanoma 86.1%

COc1cccc(O)c1/C=C(/C)c1ccc2c(OC)cccc2[o+]1
inactive: HCT-15 colon 95.1% | HT29 colon 118% | SNB-75 CNS 97.1% | SNB-19 CNS 103% | U251 CNS 106% | PC-3 prostate 97.5% | SK-MEL-5 melanoma 105% | UACC-62 melanoma 93.7% | LOX IMVI melanoma 83.9% | SK-MEL-28 melanoma 101%

COc1ccc2[nH]cc(-c3csc4nc(-c5ccccc5)cn34)c2c1
active: HT29 colon -8.92% | SNB-75 CNS -4.19% | LOX IMVI melanoma -2.73%
inactive: HCT-15 colon 11.3% | SNB-19 CNS 23.6% | U251 CNS 13.6% | PC-3 prostate 19.4% | SK-MEL-5 melanoma 47.2% | UACC-62 melanoma 32.4% | SK-MEL-28 melanoma 73.8%

CN(C)CCNC(=O)c1ccc(-c2nc3ccc4[nH]ncc4c3c3c2COCC3)cc1
inactive: HCT-15 colon 84.7% | HT29 colon 16.7%
active: SNB-75 CNS -30.1% | SNB-19 CNS 6.94% | U251 CNS 5.37% | PC-3 prostate 0.378% | SK-MEL-5 melanoma 3.57% | UACC-62 melanoma -24.7% | LOX IMVI melanoma -72.4% | SK-MEL-28 melanoma -6.13%

O=C(NNc1nc2cc(F)ccc2n2c(CN3CC4CNCC4C3)ccc12)c1cnccn1 (stereo not given)
active: UACC-62 melanoma 1.75% | LOX IMVI melanoma 7.74%
inactive: HCT-15 colon 18.1% | HT29 colon 29.2% | SNB-75 CNS 54.3% | SNB-19 CNS 33.5% | U251 CNS 27.2% | PC-3 prostate 27.2% | SK-MEL-5 melanoma 11.2% | SK-MEL-28 melanoma 31.5%

Cc1ccc(-n2cc(/C=N/NC(=O)c3ccncc3)c(-c3ccc(S(C)(=O)=O)cc3)n2)cc1
inactive: HCT-15 colon 37% | HT29 colon 76.6% | SNB-75 CNS 95.7% | SNB-19 CNS 89.9% | U251 CNS 97.5% | PC-3 prostate 81.5% | SK-MEL-5 melanoma 94.5% | UACC-62 melanoma 76.9% | LOX IMVI melanoma 74% | SK-MEL-28 melanoma 93.4%

O=C1Nc2ccccc2/C1=C/c1ccc(CO)n1-c1ccc(Cl)cc1
inactive: HCT-15 colon 24% | HT29 colon 26.7% | SNB-75 CNS 32.8% | SNB-19 CNS 66.1% | U251 CNS 56.4% | PC-3 prostate 53.5% | SK-MEL-5 melanoma 51.9% | UACC-62 melanoma 33.9% | LOX IMVI melanoma 43.5% | SK-MEL-28 melanoma 57.7%

COc1ccc(Cn2cc3c(c2-c2cc(OC)c(OC)c(OC)c2)CCc2c(CN4CCCC4)noc2-3)cc1
inactive: HCT-15 colon 21.1% | SNB-19 CNS 22% | U251 CNS 22.4% | PC-3 prostate 29% | SK-MEL-5 melanoma 20.7% | UACC-62 melanoma 15.8% | LOX IMVI melanoma 34.6% | SK-MEL-28 melanoma 60.9%
active: HT29 colon 8.73% | SNB-75 CNS -2.12%

COc1ccc(CCOc2cc3c(cc2OC)CCN(C(=O)NCc2cocn2)C3c2ccc(C)cc2C)cc1 (stereo not given)
inactive: SNB-75 CNS 39.2% | SNB-19 CNS 22% | PC-3 prostate 20.1% | UACC-62 melanoma 24% | SK-MEL-28 melanoma 38.7%
active: HCT-15 colon 5.53% | HT29 colon -2.64% | U251 CNS 5.74% | SK-MEL-5 melanoma -43.2% | LOX IMVI melanoma 1.85%
